# Experimental data published in the supplement of paper PMC6555819.
# Legend:
# Assay in all cases: PBM binding z-score (relative to random genomic background probes); higher = stronger binding; sequences stand for … in GC…GCGATTGACAGCGTAGAATGAAGG
# [1] = test system: FXR:RXRa (NR concentration 270 nM, RXRa partner concentration 90 nM)
# How it was run: (§1)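 Binding z-scores were set against random background probes. The data came from custom Agilent 4×180K protein-binding microarrays carrying double-stranded probes with 34-nt variable regions, incubated 1 h with ligand-free nuclear receptor dimers. Partner-specific antibodies detected binding, and scanned fluorescence was regression-normalized.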
# [2] = test system: LXRa:RXRa (NR concentration 270 nM, RXRa partner concentration 90 nM)
# How it was run: as §1
# [3] = test system: LXRa homodimer (NR concentration 270 nM)
# How it was run: as §1
# [4] = test system: LXRb:RXRa (NR concentration 270 nM, RXRa partner concentration 90 nM)
# How it was run: as §1
# [5] = test system: LXRb homodimer (NR concentration 270 nM)
# How it was run: as §1
# [6] = test system: PPARa:RXRa (NR concentration 270 nM, RXRa partner concentration 90 nM)
# How it was run: as §1
# [7] = test system: PPARg:RXRa (NR concentration 180 nM, RXRa partner concentration 90 nM)
# How it was run: as §1
# [8] = test system: PPARg:RXRa 270nM:90nM, anti-RXR (NR concentration 270 nM, RXRa partner concentration 90 nM)
# How it was run: as §1
# [9] = test system: PPARg:RXRa 30nM:10nM, anti-RXR (NR concentration 30 nM, RXRa partner concentration 10 nM)
# How it was run: as §1
# [10] = test system: PPARg:RXRa 90nM:30nM, anti-RXR (NR concentration 90 nM, RXRa partner concentration 30 nM)
# How it was run: as §1
# [11] = test system: PPARg:RXRa DBDmut IVT, anti-RXR (DBD mutation: RXRa K156A/R161A, NR concentration 270 nM, RXRa partner concentration 90 nM)
# How it was run: as §1
# [12] = test system: PPARg:RXRa IVT, anti-PPARg (NR concentration 270 nM, RXRa partner concentration 90 nM)
# How it was run: as §1
# [13] = test system: PPARg DBDmut:RXRa IVT, anti-PPARg (DBD mutation: PPARg1 K132A/R137A, NR concentration 270 nM, RXRa partner concentration 90 nM)
# How it was run: as §1
# [14] = test system: PPARg DBDmut IVT, anti-PPARg (DBD mutation: PPARg1 K132A/R137A, NR concentration 270 nM)
# How it was run: as §1
# [15] = test system: PPARg homodimer (NR concentration 180 nM)
# How it was run: as §1
# [16] = test system: PXR:RXRa (NR concentration 270 nM, RXRa partner concentration 90 nM)
# How it was run: as §1
# [17] = test system: PXR homodimer (NR concentration 270 nM)
# How it was run: as §1
# [18] = test system: RARa:RXR (NR concentration 270 nM, RXRa partner concentration 90 nM)
# How it was run: as §1
# [19] = test system: RARa homodimer (NR concentration 270 nM)
# How it was run: as §1
# [20] = test system: RARb:RXRa (NR concentration 270 nM, RXRa partner concentration 90 nM)
# How it was run: as §1
Sequence,PBM binding z-score [1],PBM binding z-score [2],PBM binding z-score [3],PBM binding z-score [4],PBM binding z-score [5],PBM binding z-score [6],PBM binding z-score [7],PBM binding z-score [8],PBM binding z-score [9],PBM binding z-score [10],PBM binding z-score [11],PBM binding z-score [12],PBM binding z-score [13],PBM binding z-score [14],PBM binding z-score [15],PBM binding z-score [16],PBM binding z-score [17],PBM binding z-score [18],PBM binding z-score [19],PBM binding z-score [20]
CCTACTGGGCCATTCAGAGGTCATTGATCATATG,2.92,4.32,6.45,3.73,0.365,3.82,2.59,3.24,0.818,2.26,4.59,4.4,0.046,0.818,2.59,4.8,2.3,4.59,0.867,
CAGCCTAGGTGAGGGCCAGTATAGGAGGAACGTT,-0.516,-0.622,-0.626,-0.617,-1.21,-0.243,0.16,-0.421,-0.568,-0.607,0.681,0.776,-0.889,-1.52,-0.00134,-0.652,-0.633,-0.402,-0.758,
CAAACTAGGTCAAAGGTCAAAGTAGAGCCAACCA,8.58,7.15,5.51,7.55,2.88,7.99,13.8,11.5,13,13.8,8.23,9.26,5.64,3.48,4.85,7.02,2.18,8.45,2.42,
CCTGCTAGGTCTATGGTCAGCTAAAGCAGCTCGC,-0.302,-0.394,-0.393,-0.493,-0.41,-0.509,-0.485,0.268,-1.04,-0.432,-0.291,-0.225,-0.749,-1.11,-0.133,-0.569,-0.846,-0.37,-0.766,
CGTCCAAGGTCAACGCTAGGTCAGTGAAAGCATT,7.34,5.95,2.69,4.66,0.677,5.71,5.29,5.4,2.18,3.94,3.48,4.66,-0.0404,0.201,6.46,5.11,1.66,6.35,2.52,
CCTAGCAGGCGAGGGTCACTCAAGCATTTCGCTT,1.72,1.44,-0.428,1.56,-1.08,2.63,0.461,1.58,-0.298,1.34,0.277,0.13,-1.61,-1.34,0.73,1.63,-0.241,2.62,-0.425,2.29
ATCTAAAGGTCGAAGGTGAGTATACCCACCCGAA,4.51,4.47,0.846,3.2,1.12,4.71,5.11,5.19,2.76,4.36,0.448,2.65,1.07,0.686,1.22,2.87,0.401,4.15,0.981,3.76
CCCCGGAGGACAGAAGGTCAGAGCTGTCCGCTTT,0.952,1.41,0.417,1.09,-0.645,1.87,-0.0611,0.529,-0.911,0.0217,-0.634,-0.0521,-2.12,-1.93,1.56,1.25,-0.156,1.87,0.0931,
GATACAGGGTCAATGCCAGAGTACGCGTATTGAT,6.02,3.64,-0.0445,3.44,-0.0572,5.2,4.79,4.33,1.52,2.95,2.46,3.45,0.722,0.999,1.86,2.96,0.00137,3.59,0.532,4.19
ATCTCTAGGTAACAAGGTCAGTGAAAGAGAGGAC,1.72,1.92,0.814,1.9,1.16,3.22,3.64,3.84,1.54,3,4.43,4.75,1.63,1.14,2.4,1.98,1.12,2.3,1.5,3.07
CGTCCAAGGTCAACAGGTCAGTGAAAGCGACGTG,7.08,5.58,1.56,4.45,0.945,5.84,5.65,6.07,2.82,4.88,3.88,4.5,0.0184,0.0079,5.41,4.98,1.28,5.92,1.34,
TATTGTAGATCAAAGGTTAAGAAAGCCGAAGCCT,1.52,2.61,0.529,2.07,0.724,4.99,8.15,8.41,7.59,9.21,1.27,4.2,1.1,1.23,1.87,2.16,0.399,3.1,0.703,2.07
ACTAATTGGTCAGCTGAGGTCACACACAATTCGG,3.46,3.25,2.59,3.68,1.15,4.06,2.17,2.77,1.23,1.88,1.58,2.86,1.1,1.2,2.75,5.67,1.67,4.72,1.56,3.91
TCTAGGAGGACACGAAGGTCAGAGCTTTCCAGAG,1.27,0.762,0.19,0.856,-0.833,2.05,0.882,2.09,2.49,2.5,1.91,1.99,-0.157,-1.05,0.55,1.72,0.568,1.83,-0.482,
TGAATGACGTTAAAGATCAGGGAACGTGGCGTCG,-0.238,-0.18,-0.178,-0.538,0.178,-0.0143,0.989,1.26,0.931,1.28,-1.13,0.0329,0.97,0.284,-0.272,-0.444,-0.0558,-0.209,0.184,-0.171
